Measured values taken from PubChem BioAssay AID743266 (National Center for Advancing Translational Sciences (NCATS), 2014).
About 310 (0.076%) of roughly 410,000 compounds were called active. Another 2% or so got no clear call; they are omitted. What follows is part of a selection rich in actives, with near analogues and random picks from the rest. A number with no mark means an inactive call. The call rests on the fitted dose curve; in most records, active means well fitted activation curve with a large enough effect; inconclusive means small, poorly fitted or top-dose-only effect, or another doubt; inactive means no such curve, though single readings can be large or run the other way.
Further: nearly all actives have a fitted effect of over 55% in size.
Potency means the concentration at half of the fitted maximal effect.

These compounds were tested against Parathyroid hormone/parathyroid hormone-related peptide receptor (Homo sapiens) (UniProt Q03431) (assay: qHTS for PTHR1 Agonists: Primary Screen). Conditions: HEK293 GP2 PTHR1 cells, GloSensor cAMP luminescence, 1 h; series mostly up to 115 µM; activation: at the top concentration.
Sequence of Parathyroid hormone/parathyroid hormone-related peptide receptor (Homo sapiens) (Q03431 whole entry, looked up): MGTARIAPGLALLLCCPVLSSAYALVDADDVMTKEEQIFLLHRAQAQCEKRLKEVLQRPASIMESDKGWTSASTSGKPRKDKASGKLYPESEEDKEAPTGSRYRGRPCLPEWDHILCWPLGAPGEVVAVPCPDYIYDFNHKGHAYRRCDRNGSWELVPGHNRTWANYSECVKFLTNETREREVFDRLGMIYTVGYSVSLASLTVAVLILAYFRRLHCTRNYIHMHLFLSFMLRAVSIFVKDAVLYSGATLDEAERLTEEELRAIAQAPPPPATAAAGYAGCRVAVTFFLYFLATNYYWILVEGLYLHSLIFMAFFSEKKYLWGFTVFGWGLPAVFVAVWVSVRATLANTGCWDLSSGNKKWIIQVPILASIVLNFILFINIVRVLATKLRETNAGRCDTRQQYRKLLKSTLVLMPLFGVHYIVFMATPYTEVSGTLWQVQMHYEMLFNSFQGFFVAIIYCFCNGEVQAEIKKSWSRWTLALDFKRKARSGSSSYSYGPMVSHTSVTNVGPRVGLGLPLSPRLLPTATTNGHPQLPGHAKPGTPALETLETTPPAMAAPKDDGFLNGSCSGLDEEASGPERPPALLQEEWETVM
Description: The goal of the proposed studies is to discover new compounds that act as potent agonists on the parathyroid hormone receptor type-1 (PTHR1). The PTHR1 plays critical roles in maintaining blood calcium and phosphate levels, as well as in controlling bone remodeling. PTHR1 agonists could thus be useful for treating diseases such as hypoparathyroidism and osteoporosis. In the former disease, an agonist drug would help maintain normal blood calcium and phosphate levels under conditions of parathyroid hormone deficiency. In the latter disease, an agonist drug would stimulate new bone formation and thus reduce the risk of fracture, under conditions of bone fragility, as occurs in aging.
To that end, we performed a quantitative high-throughput screening (qHTS) of the Molecular Libraries Probe Centers Network (MLPCN) compound libraries at the NIH Chemical Genomics Center (NCGC) for the parathyroid hormone receptor type-1 (PTHR1) using a unique HEK-293-derived cell line (GP2) that expresses the PTHR1 and a glosensor cAMP reporter construct.
NIH Molecular Libraries Probe Production Centers Network [MLPCN]
NIH Chemical Genomics Center [NCGC]
Assay Submitter (PI): Thomas Gardella, Massachusetts General Hospital
4 microL are dispensed into a 1536-well micro plate to yield 3,000 cells/well. The plates are then incubated overnight, after which 4 microL of 0.5 mM of BIoTium Luciferin plus 0.5 mM IBMX are added. They are then incubated at 37 degree for one hour before 23 nL of compounds are added through pinning and then incubated at 37 degree again for another hour. After the plates are kept at room temperature for 15 min before they are read on the ViewLux to measure luminescence.
With CC1CCN(S(=O)(=O)c2ccc3c(c2)N(CC(=O)NCc2ccccc2Cl)C(=O)CO3)CC1 the “activation” value was -14.9%. In the case of COc1ccccc1CNC(=O)Cn1nc(C)c2nn(-c3ccc(Cl)cc3)c(C)c2c1=O, the “activation” value is reported as -25.9%. For CCOc1ccc(CNC(=O)C2CCCN(S(=O)(=O)N(CC)c3ccc(OCC)cc3)C2)cc1 (stereo unspecified), the “activation” value was -6.06%. In the case of COc1ccc(Cn2cc(C(=O)c3ccc(C)cc3)c(=O)c3cc(OC)c(OC)cc32)cc1, the “activation” value is reported as -51.3%. COc1cccc(NC(=O)N2CCN(C(=O)c3nsc4ccccc34)CC2)c1 was tested, and the “activation” value was -1.57%. With CCN(CC)C(=O)CSc1nc2cc3c(cc2c(=O)n1CCCC(=O)NCc1ccc2c(c1)OCO2)OCO3 the “activation” value was -15.7%. For CCOc1ccccc1CNC(=O)c1ccc(-n2c(C)cc3c2CCC(C)C3)cc1 (stereo unspecified), the “outcome” value was “inactive”. With COc1ccc(C2(Nc3cccc(F)c3)C(=O)c3ccccc3C2=O)cc1 the “activation” value was -29.1%. With CC(=O)c1ccc(NC(=O)C2CCN(S(=O)(=O)c3c(C)noc3/C=C/c3ccc(C)cc3)CC2)cc1 the “activation” value was -33%. With Cc1ccc(Cc2cnc(N)s2)o1 the Potency was 3.55 µM (active). For CCn1c(=O)c2cc(C(=O)NCCc3ccc(Cl)cc3)sc2c2ccccc21, the “outcome” value was “inactive”. COc1ccc(C2c3c(oc4ccccc4c3=O)C(=O)N2Cc2ccc3c(c2)OCO3)cc1 (stereo unspecified) was tested, and the “outcome” value was “inactive”. In the case of CC(CCCc1ccccc1)NC(=O)c1nn(-c2ccc(Cl)cc2)nc1CO (stereo unspecified), the “outcome” value is reported as “inactive”. In the case of CC(=O)c1ccc(N2CCN(c3nc4c(S(=O)(=O)c5ccccc5)nnn4c4ccc(Cl)cc34)CC2)cc1, the “outcome” value is reported as “inactive”. COC(=O)c1ccccc1NC(=O)c1ccc(COc2ccccc2Cl)o1 was tested, and the “outcome” value was “inactive”. With O=C(NCCc1ccccc1)c1ccc2c(c1)N(Cc1ccc(F)cc1)C(=O)c1ccccc1S2(=O)=O the “activation” value was 6.38%. For CCN1CCN(CCCNC(=O)c2cnn(-c3ccc(C)cc3C)c2C2CCN(C(=O)OC(C)(C)C)CC2)CC1, the “outcome” value was “inactive”. CCOc1cc(C2C(C(=O)Nc3ccc(OC)cc3)=C(C)Nc3nc(SC)nn32)ccc1O (stereo unspecified) was tested, and the “outcome” value was “inactive”. COc1ccccc1NC(=O)C(=O)c1cc(C)n(-c2ccccc2F)c1C was tested, and the “outcome” value was “inactive”. With Cc1cc(C)cc(NC(=O)CCCc2nc(-c3ccccc3Cl)no2)c1 the “outcome” value was “inactive”. CC(C)c1ccc(NC(=O)c2ccc(Cn3nc(N4CCN(c5ccccc5)CC4)ccc3=O)o2)cc1 was tested, and the “activation” value was -7.89%. CCCn1c2ccccc2c2cnn(CC(=O)N(C)c3ccccc3CC)c(=O)c21 was tested, and the “outcome” value was “inactive”. CCC(CC)c1nn2cc(-c3ccccc3)nc2s1 was tested, and the “outcome” value was “inactive”. For O=C(CSc1nccn1C1CCCC1)Nc1cc(C(F)(F)F)ccc1Cl, the “activation” value was -85.1%. In the case of COc1ccc(NC(=O)Cn2c(=O)cc(C)c3c(C)nn(-c4cccc(Cl)c4C)c32)cc1OC, the “activation” value is reported as -21%. COc1cccc2c1cc1c(=O)n(CC(=O)N3CCN(c4ccccc4)CC3)nc(C)n12 was tested, and the “activation” value was -14.5%. With CCOc1cc(CNC(=O)c2sc3ncnc(N(C)C4CCCCC4)c3c2C)ccc1OC the “outcome” value was “inactive”. For Cc1cc(C)cc(NC(=O)CSc2nc(=O)n(CCN3CCOCC3)c3c2CCC3)c1, the “activation” value was -21%. With CCC(=O)N1c2ccccc2CC1C(=O)N1CCN(c2ccccc2F)CC1 (stereo unspecified) the “outcome” value was “inactive”. For Cc1ccc(CN2COc3cc(C)c4c(oc(=O)c5ccccc54)c3C2)cc1, the “activation” value was -9.61%. With COc1ccc(N2CCN(S(=O)(=O)c3ccc(-c4coc(C)n4)cc3)CC2)cc1 the “activation” value was -12.8%. In the case of Cc1cccc(C)c1-n1ncc(C(=O)NCCCN2CCCCC2)c1C1CCN(C(=O)OC(C)(C)C)CC1, the Potency is reported as 14.1 µM (active). With CC(C)CN(Cc1c(O)ccc2c(=O)c(-c3ccccc3)coc12)CC(C)C the Potency was 35.5 µM (active). For COC(=O)c1cc(NC(=O)CCc2c(C)nc3c4c(C)cc(C)nc4nn3c2C)cc(C(=O)OC)c1, the “activation” value was -11.5%. CCOC(=O)C1CCN(c2ncnc3c2c(-c2ccccc2)cn3-c2cccc(C)c2)CC1 was tested, and the “outcome” value was “inactive”. In the case of Cc1ccc(C)c(N2CCN(C(=O)CN3C(=O)COc4ccc(S(=O)(=O)N5CCCCCC5)cc43)CC2)c1, the “activation” value is reported as 7.52%. c1ccc(CSc2ncnc3c2sc2nc(N4CCOCC4)c4c(c23)CCCC4)cc1 was tested, and the “outcome” value was “inactive [at 57.5 µM]”. With CCN(CC)c1ccc(NS(=O)(=O)c2cc(-c3cc(C)no3)ccc2C)c(C)c1 the “activation” value was -70.5%. With CC(C)Cn1c(C2CC(=O)N(c3ccccc3Cl)C2)nc2ccccc21 (stereo unspecified) the “outcome” value was “inactive”. In the case of Cc1ccc(C(=O)Nc2cc3c(cc2N2CCCC2)n(C)c(=O)c(=O)n3C)cc1, the “activation” value is reported as 4.66%. For Cc1ccc(CNC(=O)CCC(=O)N2Cc3ccccc3Oc3ncccc32)cc1, the “outcome” value was “inactive”. O=C(O)c1ccc(CSc2nc3cccnc3n2Cc2cccc(F)c2)cc1 was tested, and the “activation” value was -22.9%. With CCc1ccc(CN(Cc2ccco2)C(=O)COc2ccc(Cl)c(C)c2)cc1 the “activation” value was -18.1%. In the case of CCN(CC)S(=O)(=O)c1ccc2c(c1)N(CC(=O)NCc1ccccc1)C(=O)CS2, the “outcome” value is reported as “inactive”. COC(=O)c1ccccc1NC(=O)c1ccc2c(=O)n3c(nc2c1)CCCCC3 was tested, and the “activation” value was -15.5%. CCCn1c2ccccc2c2cnn(CC(=O)NCC3CCN(Cc4ccc(C)cc4)CC3)c(=O)c21 was tested, and the “outcome” value was “inactive”. For Cc1cccc(-c2nc(SCC(=O)Nc3cc(C)on3)c3c(=O)n(C)c(=O)n(C)c3n2)c1, the “outcome” value was “inactive”. In the case of Cc1ccccc1-c1nc(SCC(=O)N(C)c2ccccc2)c2c(=O)n(C)c(=O)n(C)c2n1, the “outcome” value is reported as “inactive”. In the case of CCN(Cc1ccccc1)Cc1c(O)ccc2c(=O)c(-c3ccc(Cl)cc3Cl)coc12, the “activation” value is reported as 4.83%. With COc1ccccc1N1CCN(CCCNC(=O)c2cnn(-c3ccccc3Cl)c2C2CCN(C(=O)OC(C)(C)C)CC2)CC1 the “outcome” value was “inactive”. For CSc1nc(-c2ccc(F)cc2)nc2c1Cc1c(CO)cnc(C)c1O2, the “outcome” value was “inactive”. COc1ccccc1NC(=O)Cn1cnc2ccc(S(=O)(=O)N3CCC(C)CC3)cc2c1=O was tested, and the “activation” value was -5.33%. With COc1cc(NC(=O)CCn2nc(C)cc2C)cc(OC)c1OC the “activation” value was 1.35%. With Cc1ccc(C)c(NC(=O)CSC2=Nc3ccccc3N=C(c3ccc(F)cc3)C2)c1 the “activation” value was -0.791%. CCOc1ccc(-c2cc(C)n3nc(C(=O)Nc4ccc(C)c(C)c4)cc3n2)cc1 was tested, and the “outcome” value was “inactive”. For CCN(CC)S(=O)(=O)c1ccc2c(c1)c(=O)c(C(=O)N1CCN(c3cccc(Cl)c3)CC1)cn2C, the “activation” value was -8.06%.
